# Bioassay records deposited in PubChem by several laboratories.
# BJeLR lethal – kills HRASV12-expressing BJeLR cells. BJeLR (HRASV12) viability, CellTiter-Glo ATP luminescence, 48 h. inhibition, % (concentration not given with the values). hit rate 0.17% among 300,000. AID 1554; in the data active = inhibition above about 50%
# PrPC surface inh – reduces human prion protein on the cell surface. P04156. AID 720596. inhibition, % at 13.8 µM. hit rate 0.43% among 370,000. cell surface PrPC, TR-FRET read-out; in the data active = inhibition above about 24%; note: 0% = median of the test wells and 100% = reference compound wells
# PrP UTR inh – inhibition of PrP 5' UTR reporter expression; inhibition, % (test concentration not listed); cell-based PrP 5' UTR mRNA reporter, plate reader; hit rate 0.35% among 340,000; AID 488862; in the data active = inhibition above about 52%; note: 0 = median of the neutral control wells
# GDH-TPI inh – counter-screen for M. tuberculosis FBA inhibitors: GDH-TPI coupled enzymes; hit rate 1.2% among 360,000; AID 588335; inhibition, % at 4.8 µM; GDH-TPI coupled enzyme counterscreen, NADH absorbance; in the data active = inhibition above about 30%;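 note: 0% = DMSO wells and 100% = wells lacking the enzyme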
# FBA Mtb inh – inhibitors of M. tuberculosis fructose-bisphosphate aldolase. AID 588726. purified M. tuberculosis FBA, fluorescence read-out. hit rate 2.3% among 360,000. P9WQA3. inhibition, % at 1 µM; in the data active = inhibition above about 27%;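 note: 0% = vehicle and 100% = reference inhibitor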
# Target sequence (P9WQA3 whole entry, looked up): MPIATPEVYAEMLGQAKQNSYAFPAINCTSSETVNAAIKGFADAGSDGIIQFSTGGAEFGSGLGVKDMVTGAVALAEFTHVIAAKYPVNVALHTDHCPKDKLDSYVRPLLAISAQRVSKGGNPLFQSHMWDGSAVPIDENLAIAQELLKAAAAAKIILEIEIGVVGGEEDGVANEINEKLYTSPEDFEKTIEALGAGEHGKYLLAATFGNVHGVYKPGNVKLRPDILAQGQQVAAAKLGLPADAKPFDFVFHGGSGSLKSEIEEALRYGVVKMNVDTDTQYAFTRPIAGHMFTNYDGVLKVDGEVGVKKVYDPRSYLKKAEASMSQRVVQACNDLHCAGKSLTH
# PfHsp40 rescue – restores yeast growth despite PfHsp40 toxicity | S. cerevisiae expressing PfHsp40, growth rescue, ATP luminescence | hit rate 0.68% among 340,000 | AID 504582 | growth rescue, % at 12.5 µM; in the data active = growth rescue above about 28%, passing the limit was not always enough;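 note: yeast W303a lacking pdr1 and pdr3 grown in galactose medium; growth measured after three days at 30 °C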
# The depositor's hits bear a star; ? = inconclusive; nt = no result shown; + = active, no number. Rows were chosen to be rich in hits. Some 4.5% of all compounds tested hit in one or more screens of this group.
SMILES,BJeLR lethal,PrPC surface inh,PrP UTR inh,GDH-TPI inh,FBA Mtb inh,PfHsp40 rescue
COc1ccc(C2CC(c3ccc(F)cc3)=NN2c2ccccc2)cc1OC (centres undefined),3.1,9.9,-31.3,-10.0,10.8,-0.6
COc1ccc2cc3cc(C(=O)Nc4ccc5c(c4)OCCO5)oc3nc2c1,3.4,-2.8,-15.9,43.0*,3.7,0.5
Cc1ccn2c(=O)c(NC(=O)c3ccc4c(c3)OCO4)c(C)nc2c1,nt,-6.7,nt,31.2*,-0.1,nt
COc1ccc(-c2nc(-c3ccc4c(c3)OCO4)[nH]c2-c2ccc(OC)cc2)cc1,-4.8,22.2,-33.6,16.1,136.3*,3.2
CCCCCC(=O)C(=O)c1ccc(O)cc1O,9.9,5.8,5.1,46.4*,10.2,0.1
COc1ccc(CNC(=O)C2CCCN(S(=O)(=O)c3c(C)noc3/C=C/N(C)C)C2)cc1 (centres undefined),9.8,1.8,-10.6,28.2,-3.6,0.1
CCN1C(=O)C(=Cc2cccc(OC)c2Oc2ccc([N+](=O)[O-])cc2[N+](=O)[O-])SC1=S,94.1*,-3.4,nt,2.6,-2.4,-2.1
C/C(C=NNC(=O)CSc1nnc(-c2ccc(Cl)cc2)n1-c1ccccc1)=C\c1ccccc1,nt,3.4,nt,nt,nt,nt
O=C(CN1CCN(c2ccccn2)CC1)Nc1ccccc1,2.6,-3.1,5.8,8.6,4.1,26.1*
CSC[C@H]1CN(c2ccc(Br)cc2)C(=O)[C@@H]1CC(=O)Nc1ccc(Br)cc1,nt,2.8,nt,0.9,1.8,nt
CC(=O)C1=C(c2cccc([N+](=O)[O-])c2)N(C(C)=O)n2c(C)nnc2S1,-6.9,-2.8,-23.8,5.2,-1.8,82.4*
CSc1c2c([nH]c(=O)c1C#N)-c1ccccc1CC2,nt,-3.6,nt,nt,174.9*,nt
CCCCC(=O)Nc1ccc(C(=O)NCC2COc3ccccc3O2)cc1 (centres undefined),nt,4.2,nt,nt,nt,nt
O=C(Cn1c(=O)c2cccn2c2cccnc21)NCCCN1CCN(c2ccc(Cl)cc2)CC1,nt,-0.1,nt,nt,nt,nt
O=C(O)CSc1cc(NS(=O)(=O)c2cccc([N+](=O)[O-])c2)c2ccccc2c1O,-8.5,-27.1,-15.4,4.3,4.5,96.5*
Cc1cc(=O)oc2c(CN3CCCCC3)c(O)c(Cl)cc12,-14.2,-2.4,-5.0,1.9,+,-1.1
O=C1NC(=O)N(CC2CCCO2)C(=O)/C1=C/c1cccs1 (centres undefined),-9.1,2.2,-20.7,-0.5,-5.2,17.8
N/C(=N\OC(=O)c1cc(Br)ccc1Cl)c1ccccn1,-2.7,-4.6,-81.6,5.5,0.8,2.5
CCOC(=O)C1=C(c2ccccc2)OC(N)=C(C#N)C1c1cccs1 (centres undefined),nt,-4.7,-22.9,9.5,-0.7,2.6
CC(C)C[C@@H]1CC2=C(C(=O)OC(C)(C)O2)[C@H](c2ccc(Cl)cc2)O1,nt,1.3,nt,nt,nt,nt
CC[C@H]1OC(=O)[C@H](C)[C@@H](O[C@H]2C[C@@](C)(OC)[C@@H](O)[C@H](C)O2)C(C)[C@@H](O[C@@H]2O[C@H](C)C[C@H](N(C)C)[C@H]2O)[C@](C)(O)C[C@@H](C)CN(C)[C@H](C)[C@@H](O)[C@]1(C)O (some centres undefined),nt,-6.1,nt,nt,nt,nt
O=c1oc2ccccc2cc1-c1nc2c(s1)CCCC2,23.0,-6.3,9.8,13.4,138.7*,0.3
OC(c1ccccc1)(c1ccccc1)C1CCN(CCCNc2ccccc2Br)CC1,nt,-12.7,nt,nt,nt,nt
Cc1nc2nc(-c3cccs3)[nH]c2cc1Br,9.7,14.9,-79.3,53.1*,6.7,6.6
CCCCN1C(=O)/C(=C/c2ccc(N(C)C)cc2)C(=O)N(Cc2ccco2)C1=O,-3.3,9.7,-20.8,20.7,-1.1,1.0
SMILES,BJeLR lethal,PrPC surface inh,PrP UTR inh,GDH-TPI inh,FBA Mtb inh,PfHsp40 rescue
CC(=O)N1CCN(CCN=Cc2c(O)n(-c3ccc(C)cc3)c(=S)[nH]c2=O)CC1,-9.9,11.4,-12.9,37.0*,-3.4,13.9
CN1CCc2c(sc3c2C(=O)NC(/C=C/c2ccco2)N3)C1 (centres undefined),-1.2,-2.8,-14.5,36.7*,-0.2,-0.5
COc1ccc(NC(=O)Cc2ccc(-c3ccccc3)cc2)cn1,6.2,8.3,5.1,2.8,1.8,85.9*
Cc1cc(C)c(NC(=O)C2CCCN(S(=O)(=O)c3c(C)noc3/C=C/N(C)C)C2)c(C)c1 (centres undefined),8.1,-5.0,-5.7,34.2*,-2.5,-0.2
O=S(=O)(NCc1ccccc1)NCc1cccc(C(F)(F)F)c1,-7.1,1.1,-4.4,0.6,-1.1,1.6
CCN1C(=O)CC(N2CCN(c3ccc(C(=O)c4ccccc4)cc3)CC2)C1=O (centres undefined),-2.4,-5.2,-38.5,28.4,1.7,2.9
O=C(Nc1ccc2c(c1)CCC2)c1ccc(F)cc1,8.0,-0.5,-19.0,5.9,116.9*,0.8
COc1ccc(Nc2nc(N3CCOCC3)nc(N3CCOCC3)n2)c(OC)c1,-2.6,5.7,-5.6,-6.0,-0.3,-0.2
COc1cccc(N=c2oc3ccccc3cc2-c2nc3ccccc3[nH]2)c1,5.0,-28.0,-36.0,24.7,3.9,-0.4
Cc1cc(/C=C\c2ccc3cc(N(C)C)ccc3[n+]2C)c(C)n1-c1ccccc1,nt,nt,73.5*,23.3,-14.5,4.5
Cc1cc(C(=O)O[C@@H]2CCC[C@]3(C(=O)N(Cc4ccccc4)c4ccccc43)[C@H]2NC(=O)CCc2ccccc2)no1,nt,-7.7,nt,nt,nt,nt
CC(=O)n1cc(/C=N/NC(=O)c2ccc([N+](=O)[O-])cc2)c2ccccc21,2.2,-25.9,-19.6,31.5*,-2.1,nt
Cc1ccc(-c2cc(-c3ccc(F)cc3)n[nH]2)c(O)c1,5.5,5.2,-63.0,2.2,-0.7,180.3*
CN(C)CCN=Cc1c(O)n(Cc2ccc3c(c2)OCO3)c(=S)[nH]c1=O,-9.5,0.3,-10.7,7.3,-18.8,82.1*
COc1cccc(-c2sc3ccc(OC)cc3c2C#CC(C)(C)O)c1,nt,-3.2,-16.9,16.6,11.9,7.1
Cc1ccc(CN2CCCCC(NC(=O)Nc3ccccc3)C2=O)cc1 (centres undefined),nt,4.8,nt,nt,nt,nt
COc1cc(C(=O)Nc2ccc(S(=O)(=O)Nc3onc(C)c3C)cc2)cc(OC)c1OC,-3.8,6.8,-14.8,11.0,2.0,-0.5
CCCC(=O)NC(c1ccccc1)c1ccc2cccnc2c1O (centres undefined),26.1,23.4,19.5,4.9,1.4,?
CCN1C(=O)C2(Nc3ccccc3-c3nc4ccccc4n32)c2cc(OC)ccc21 (centres undefined),-0.3,-2.9,-19.0,0.3,0.6,-0.5
Cn1cc(C(=O)N/N=C/C=C/c2ccccc2)ccc1=O,0.9,-14.7,-18.9,39.9*,-4.1,50.7*
Cc1c(C(=O)OCC(=O)NC2CC2)oc2ccc(Br)cc12,nt,8.1,-11.1,-0.3,1.3,-0.1
COCCN=C1S/C(=C\c2cc(C)n(-c3ccc(F)cc3F)c2C)C(=O)N1C,nt,-2.8,nt,nt,nt,nt
CCOc1ccc(C(=O)Nc2cccc(-c3cc4ccccc4oc3=O)c2)cc1[N+](=O)[O-],-1.4,-6.5,3.5,32.2*,2.4,-1.5
O=C(c1ccccc1I)N1CCC(Oc2cccnc2)CC1,nt,2.9,nt,nt,nt,nt
O=[N+]([O-])c1ccc2[nH]c(O)c(N=NC3CS(=O)(=O)CC3O)c2c1 (centres undefined),-1.6,-28.4,-24.5,45.0*,1.6,-1.0
COc1ccc(OC)c(S(=O)(=O)N2CCCCC2C(=O)N2CCN(CCO)CC2)c1 (centres undefined),nt,-3.1,nt,nt,nt,nt
CCCn1c(=N)c(C(=O)NCc2ccc3c(c2)OCO3)cc2c(=O)n3cccc(C)c3nc21,-6.8,-5.6,-34.3,1.2,4.0,0.3
